Read-out in test [1]: Monocyte Chemoattractant Protein-1 (MCP1), CCL2 (gene 6347)
Description: BSK_SAg_MCP1: BioMAP Diversity Plus: SAg Assay for Monocyte Chemoattractant Protein-1 (MCP1) Biomarker Activity (AID 2283090). The settings on record: primary human HUVEC with PBMC; actives raise or lower the signal. In outline:
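MCP-1 levels in the endothelial–PBMC SAg co-culture were quantified by ELISA at 24 h post-dosing; both increases and decreases versus DMSO scored. Cytotoxicity monitored by SRB total protein in parallel cultures.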

Read-out in test [2]: E-selectin (Homo sapiens) (UniProt P16581)
Description: BSK_SAg_Eselectin: BioMAP Diversity Plus: SAg Assay for Eselectin Biomarker Activity (AID 2283091). The settings on record: primary human HUVEC with PBMC; actives raise or lower the signal. In outline:
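Human umbilical vein endothelial cells co-cultured with peripheral blood mononuclear cells, SAg system. E-selectin is measured by ELISA 24 h after dosing and fitted bidirectionally against DMSO. Cytotoxicity is checked by SRB staining of parallel cultures.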

Read-out in test [3]: Monokine induced gamma interferon (MIG), CXCL9 (gene 4283)
Description: BSK_SAg_MIG: BioMAP Diversity Plus: SAg Assay for Monokine induced gamma interferon (MIG) Biomarker Activity (AID 2283092). The settings on record: primary human HUVEC with PBMC; actives raise or lower the signal. The gist of the method:
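Endothelial cells and PBMC were co-cultured, exposed to test chemicals, and sampled 24 h later. MIG was measured by ELISA, and responses were fitted in both directions relative to DMSO.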

Test [4] can be described thus: BSK_SAg_PBMCCytotoxicity: PBMC Cytotoxicity Assessment in the BioMAP Diversity Plus: SAg Assay (AID 2283093).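 Further: PBMC viability measured as Alamar Blue reduction fluorescence at 546/580 nm; fitted both ways against DMSO so a hit may be loss or gain of signal.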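 On AC50: PBMC superantigen activated with SEB plus TSST-1 one hour after compound addition.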 The note with it: primary human HUVEC with PBMC. The gist of the method:
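HUVEC/PBMC co-culture; PBMC exposed to chemical 1 h before SEB and TSST-1 activation (20 ng/mL each), incubated 90 h, then Alamar Blue 6 h, fluorescence 546/580 nm. Bidirectional fit versus DMSO baseline.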

Read-out in test [5]: Interleukin-8 (IL8), CXCL8 (gene 3576)
Description: BSK_SAg_IL8: BioMAP Diversity Plus: SAg Assay for Interleukin-8 (IL8) Biomarker Activity (AID 2283094). The note with it: primary human HUVEC with PBMC; actives raise or lower the signal. In outline:
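ELISA read-out of IL-8 in a primary human vascular co-culture (umbilical vein endothelium plus PBMC), taken 24 h after compound addition. Values derive from bidirectional fits against DMSO negative controls.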

A short description of test [6]: BSK_SAg_Proliferation: Cell Proliferation Assessment in the BioMAP Diversity Plus: SAg Assay (AID 2283095).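 Further: relative cell number as total protein by SRB absorbance in sub-confluent culture.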 The note with it: primary human HUVEC with PBMC. In outline:
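Cells (endothelium plus PBMC, human primary) were dosed with chemical, cultured 96 h, fixed in 10% TCA and stained with 0.1% SRB. Absorbance at 560 nm gave relative protein, fitted bidirectionally relative to DMSO.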

The nature of test [7]: BSK_SAg_SRB: Viability Assessment in the BioMAP Diversity Plus: SAg Assay (AID 2283096).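 Further: cells read one day after compound addition; hits may be either gain or loss of signal compared with DMSO.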 The note with it: primary human HUVEC with PBMC. In outline: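 Human umbilical vein endothelial cells co-cultured with PBMC, read 24 h after compound dosing. Total protein measured by sulforhodamine B staining (0.1% SRB after 10% TCA fixation, absorbance 560 nm); bidirectional fit versus DMSO baseline.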

Test [8] has as its target human CYP19A1, CYP19A1 (gene 1588) (UniProt P11511). Description: NVS_ADME_hCYP19A1: NovaScreen (NVS) CYP450-related Enzyme Activity (ADME) Assay for human CYP19A1 (AID 2283098; active means hit-call score of the fitted dose curve at least 0.9, where 1 is the maximum;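 on AC50: potency for inhibitors seen as loss of fluorescent enzyme signal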). In outline:
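Recombinant enzyme in a cell-free format, read 0.5 h after dosing by fluorescence from a fluorogenic substrate. Loss of signal was fitted against acetonitrile as baseline. Primary screen in duplicate at 10 uM, actives then tested in concentration series.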

In test [9] the target is human CYP1A1, CYP1A1 (gene 1543) (UniProt P04798). Put plainly: NVS_ADME_hCYP1A1: NovaScreen (NVS) CYP450-related Enzyme Activity (ADME) Assay for human CYP1A1 (AID 2283100; active means hit-call score of the fitted dose curve at least 0.9, where 1 is the maximum). In outline: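 Recombinant CYP1A1 with a fluorogenic substrate, cell-free, read 1 h after dosing; acetonitrile as negative control. Single-concentration screen at 10 uM in duplicate, then concentration-response up to 20 uM for chemicals meeting ~30% inhibition threshold.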
Sequence of human CYP1A1, CYP1A1 (gene 1543) (P04798 whole entry, looked up): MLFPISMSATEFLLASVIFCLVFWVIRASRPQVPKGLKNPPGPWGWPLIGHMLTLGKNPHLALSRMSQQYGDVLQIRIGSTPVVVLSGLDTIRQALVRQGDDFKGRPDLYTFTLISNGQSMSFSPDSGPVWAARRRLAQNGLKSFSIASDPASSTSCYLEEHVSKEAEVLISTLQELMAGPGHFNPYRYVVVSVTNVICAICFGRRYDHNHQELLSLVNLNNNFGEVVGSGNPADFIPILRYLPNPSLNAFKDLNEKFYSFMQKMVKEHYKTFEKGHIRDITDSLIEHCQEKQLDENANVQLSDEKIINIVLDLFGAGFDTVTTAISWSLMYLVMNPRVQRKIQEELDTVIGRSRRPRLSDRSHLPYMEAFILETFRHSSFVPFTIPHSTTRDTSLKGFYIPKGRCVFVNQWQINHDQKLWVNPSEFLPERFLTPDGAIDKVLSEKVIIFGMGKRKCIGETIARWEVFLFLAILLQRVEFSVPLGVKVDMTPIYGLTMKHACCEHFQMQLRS

The target in test [10] is human CYP2A6, CYP2A6 (gene 1548) (UniProt P11509). Put plainly: NVS_ADME_hCYP2A6: NovaScreen (NVS) CYP450-related Enzyme Activity (ADME) Assay for human CYP2A6 (AID 2283099; active means hit-call score of the fitted dose curve at least 0.9, where 1 is the maximum). How it is done:
NVS_ADME_hCYP2A6 is a biochemical, single-readout assay that uses extracted gene-proteins from insect cells in a cell-free assay. Measurements were taken 0.5 hour after chemical dosing in a 96-well plate.NVS_ADME_hCYP2A6 is one of one assay component(s) measured or calculated from the NVS_ADME_hCYP2A6 assay. It is designed to make measurements of enzyme activity, a form of enzyme reporter, as detected with fluorescence intensity signals by Fluorescence technology.Data from the assay component NVS_ADME_hCYP2A6 was analyzed into 1 assay endpoint. This assay endpoint, NVS_ADME_hCYP2A6, was analyzed in the positive analysis fitting direction relative to Acetonitrile as the negative control and baseline of activity. Using a type of enzyme reporter, loss-of-signal activity can be used to understand changes in the enzymatic activity as they relate to the gene CYP2A6. Furthermore, this assay endpoint can be referred to as a primary readout, because this assay has produced multiple assay endpoints where this one serves a enzymatic activity function. To generalize the intended target to other relatable targets, this assay endpoint is annotated to the cyp intended target family, where the subfamily is xenobiotic metabolism.
Binding assays used specific radioligands (tritiated, iodinated) with non-radioactive competitive displacement ligands in agonist or antagonist protocols (as indicated) and various reference compounds and inhibitors to titrate specific binding to receptors and transporters. Most enzyme assays (CYPs, kinases, phosphatases, proteases, HDACs) used recombinant protein and specific substrates (fluorescence mostly, some colorimetric and radioactive) and inhibitors, followed by a biochemical separation of substrate and product. All assays for the biochemical HTS were initially run in duplicate at a single concentration (10 uM for CYP450 assays and 25 uM for all others). Assay-chemical combinations meeting a pre-defined threshold (e.g., 30% inhibition and other criteria defined below) were then run in singleton concentration-response format with maximum concentration of 20 uM for CYPs and 50 uM for all others. Each assay was run with positive and negative controls, and concurrent controls on every plate. The follow-up (secondary) screen tested active chemical-pairs in concentration series, as well as a few additional assays not tested in the primary screen, some selected negative inactives, and several cases re-run in the concentration series for confirmatory purposes.

Where “and” joins values, the source holds several entries; their conditions need not be identical. Equal entries are not always repeated. Inconclusive results are not listed. Where a structure was tested more than once in an assay, its records may differ in their call. Calls of active or inactive are those of the source. How the source made its calls, unless noted: active means hit-call score of the fitted dose curve at least 0.9, where 1 is the maximum; inactive means score below 0.9.

Sequence of human CYP19A1, CYP19A1 (gene 1588) (P11511 whole entry, looked up): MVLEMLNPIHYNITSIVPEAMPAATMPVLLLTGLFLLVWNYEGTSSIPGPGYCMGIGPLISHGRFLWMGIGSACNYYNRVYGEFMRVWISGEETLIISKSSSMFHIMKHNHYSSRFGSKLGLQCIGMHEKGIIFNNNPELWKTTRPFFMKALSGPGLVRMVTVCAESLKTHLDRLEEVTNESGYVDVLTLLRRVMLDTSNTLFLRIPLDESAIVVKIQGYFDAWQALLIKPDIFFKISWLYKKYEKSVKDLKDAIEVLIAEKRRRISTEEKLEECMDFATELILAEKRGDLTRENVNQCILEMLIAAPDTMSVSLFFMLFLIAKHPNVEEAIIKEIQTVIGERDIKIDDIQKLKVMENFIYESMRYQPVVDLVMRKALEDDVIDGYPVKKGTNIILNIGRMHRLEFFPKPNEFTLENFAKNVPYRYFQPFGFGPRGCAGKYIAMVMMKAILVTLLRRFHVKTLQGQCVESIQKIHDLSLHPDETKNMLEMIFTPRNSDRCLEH
Sequence of human CYP2A6, CYP2A6 (gene 1548) (P11509 whole entry, looked up): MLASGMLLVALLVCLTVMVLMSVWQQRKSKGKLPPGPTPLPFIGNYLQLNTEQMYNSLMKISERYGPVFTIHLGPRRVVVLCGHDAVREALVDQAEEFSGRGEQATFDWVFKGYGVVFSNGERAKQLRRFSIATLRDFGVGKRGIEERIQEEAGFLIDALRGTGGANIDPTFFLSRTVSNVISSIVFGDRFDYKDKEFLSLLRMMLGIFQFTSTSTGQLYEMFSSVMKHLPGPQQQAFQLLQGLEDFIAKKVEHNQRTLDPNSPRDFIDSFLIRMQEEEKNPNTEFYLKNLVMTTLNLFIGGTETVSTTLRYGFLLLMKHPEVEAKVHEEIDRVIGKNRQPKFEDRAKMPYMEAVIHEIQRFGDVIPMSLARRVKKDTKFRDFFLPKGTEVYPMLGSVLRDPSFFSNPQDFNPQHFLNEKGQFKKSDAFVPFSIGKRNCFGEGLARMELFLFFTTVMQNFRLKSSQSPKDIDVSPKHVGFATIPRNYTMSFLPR
Sequence of E-selectin (Homo sapiens) (P16581 whole entry, looked up): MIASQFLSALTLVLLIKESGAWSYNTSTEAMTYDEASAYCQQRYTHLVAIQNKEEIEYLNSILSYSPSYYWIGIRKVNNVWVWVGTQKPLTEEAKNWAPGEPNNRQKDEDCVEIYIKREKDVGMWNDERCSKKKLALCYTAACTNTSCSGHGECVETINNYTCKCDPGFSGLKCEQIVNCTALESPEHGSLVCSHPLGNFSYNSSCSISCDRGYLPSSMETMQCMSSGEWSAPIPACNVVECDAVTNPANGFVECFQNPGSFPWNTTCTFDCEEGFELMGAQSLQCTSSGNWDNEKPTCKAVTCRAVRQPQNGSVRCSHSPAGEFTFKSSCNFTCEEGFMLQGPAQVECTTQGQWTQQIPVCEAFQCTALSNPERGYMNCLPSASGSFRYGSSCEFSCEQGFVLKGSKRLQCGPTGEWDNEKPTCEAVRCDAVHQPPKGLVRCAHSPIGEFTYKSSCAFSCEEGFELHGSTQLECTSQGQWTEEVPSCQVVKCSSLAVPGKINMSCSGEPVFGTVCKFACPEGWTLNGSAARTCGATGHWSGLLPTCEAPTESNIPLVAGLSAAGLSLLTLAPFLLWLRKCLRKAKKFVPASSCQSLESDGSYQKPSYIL

By AC50 is commonly meant the concentration at which the activity in the assay is half-maximal. For `CCCCNC(=O)n1c(NC(=O)OC)nc2ccccc21`, the outcome in [1], in [2], in test [3], in test [4] and in [5] was inactive. Besides, the AC50 in [6] is 6.25 µM (active); in test [7], 12.3 µM (active).

`COC(=O)N(OC)c1ccccc1COc1ccn(-c2ccc(Cl)cc2)n1`: the concentration at half-maximal activity (AC50) in [1] is 4.97 µM (active); in [2], 3.97 µM (active); in test [3] it was 11.9 µM (active); in test [4], 0.222 µM (active); in test [5], 2.92 µM (active); in test [6], 3.97 µM (active). For the same compound, the AC50 in test [7] was 8.48 µM (active); in [9], 1.87 µM (active). Besides, in test [8], the compound was called inactive.

For `CON(C)C(=O)Nc1ccc(Cl)c(Cl)c1`, the outcome in [1], in test [2], in [3], in test [4], in test [5] and in [6] was inactive. The outcome in test [7] and in [8] was inactive. Further, the AC50 in test [9] is 3.72 µM (active).

Consider `CCOC(=O)C(Cl)Cc1cc(-n2nc(C)n(C(F)F)c2=O)c(F)cc1Cl` (stereo not given), for which the outcome in test [1], in test [2], in test [3], in test [4], in test [5] and in test [7] was inactive. Moreover, the AC50 in test [6] was 21.2 µM (active); in test [9], 5.46 µM (active).

Regarding `CNC(=S)S`, the outcome in test [1], in [3], in test [5] and in [8] was inactive. The AC50 was 27.5 µM (active) in test [2], 14.7 µM (active) in test [4], 11.9 µM (active) in test [6] and 23.3 µM (active) in test [7].

Consider `CC1COC(Cn2cncn2)(c2ccc(Oc3ccc(Cl)cc3)cc2Cl)O1` (stereo not given), for which the concentration at half-maximal activity (AC50) in test [1] was 23.8 µM (active); in [2] it was 13.1 µM (active); in test [3], 31.3 µM (active); in test [4] it was 33.2 µM (active); in test [5], 15.8 µM (active); in [6] it was 14.7 µM (active). For the same compound, the AC50 is 29.6 µM (active) in test [7], 0.706 µM (active) in test [8] and 1.63 µM (active) in test [9].

Take `CN(C)C(=S)SSC(=S)N(C)C`: the half-maximal activity concentration (AC50) in test [1] is 28.7 µM (active); in [2], 24.8 µM (active); in [3], 36.6 µM (active); in test [4], 3.87 µM (active); in [5] it was 18.6 µM (active); in test [7], 35.3 µM (active). The compound was classed as inactive in test [10].

Consider `C=CCC1=C(C)C(OC(=O)C2C(C=C(C)C)C2(C)C)CC1=O` (stereo not given), for which the concentration at half-maximal activity (AC50) in test [1] was 34.9 µM (active) [middle of 4 runs]; in test [2], 32.6 µM (active) [middle of 4 runs]; in test [3], 39.6 µM (active) [middle of 4 runs]; in [4] it was 34 µM (active) [middle of 4 runs]; in test [5], 28.9 µM (active) [middle of 4 runs]; in test [6], 30.9 µM (active) [middle of 4 runs]. For the same compound, the AC50 in test [7] was 32.1 µM (active) and 32.7 µM (active) and 36.2 µM (active). Also, the outcome in test [7] and in test [10] was inactive.

With `O=C(Nc1ccccc1)Nc1ccnc(Cl)c1`, the result in [1], in [3], in [4], in test [7] and in [8] was inactive. Also, the concentration at half-maximal activity (AC50) in test [2] is 14.2 µM (active); in [5] it was 20 µM (active); in test [6], 33.5 µM (active); in test [9], 9.34 µM (active).

With `C#CCOS(=O)OC1CCCCC1Oc1ccc(C(C)(C)C)cc1` (stereo not given), the concentration at half-maximal activity (AC50) in test [1] is 7.84 µM (active); in test [2], 4.02 µM (active); in test [3], 16.7 µM (active); in [4], 14.6 µM (active); in test [5], 1.92 µM (active); in test [6], 1.16 µM (active). The AC50 in test [7] is 10.8 µM (active). In addition, the call in test [8] was inactive.

For `CCCC1COC(Cn2cncn2)(c2ccc(Cl)cc2Cl)O1` (stereo not given), the result in [1], in [2], in [3], in test [4], in [5] and in [7] was inactive. For the same compound, the call in [10] was inactive. For the same compound, the concentration at half-maximal activity (AC50) in test [6] is 20.7 µM (active); in test [8] it was 2.04 µM (active); in test [9] it was 7.82 µM (active).

On to `O=C(O)c1nc(Cl)ccc1Cl`, for which the outcome in test [1], in test [2], in test [3], in [4], in test [5] and in [6] was inactive. Also, the result in test [7] was inactive.

Source of the values: PubChem BioAssay (EPA / NIEHS).
